# “And” between values parts separate entries of the source, which are not always exact repeats. Equal values may be shown once. Among all 9,600 compounds or so, about 20 (0.2%) were called active.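 Rule for the calls: active = highest normalized replicate activity of 15 or more, or at least half the replicates reach 15 or more; inactive = neither condition met.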 The sample as a whole holds a higher share of actives than the screen did. More than one record can exist for a structure, and the calls need not agree.
# Test: Pax4 mRNA upregulation in alpha cells – RT-PCR, mouse alpha TC1 cells, single point, primary screen (AID 1053180);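 note: Pax4 Ct normalized to GAPDH with activation seen as lower delta delta Ct; plate controls were plate neutral control wells for no effect and Pax4 plasmid positive control for full effect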
# Conditions: Pax4 mRNA qPCR, 6 days, at 10 µM, stronger effect = higher value, 100% = Pax4 plasmid added at qPCR
row,SMILES,activation
1,C[C@@H]1CN([C@H](C)CO)C(=O)Cc2cc(NS(=O)(=O)c3ccc(Cl)cc3)ccc2O[C@@H]1CN(C)C(=O)Nc1ccc(C(F)(F)F)cc1,0.005% (inactive)
2,Cc1noc(C)c1S(=O)(=O)N(C)C[C@@H]1Oc2c(NC(=O)c3ccc(-c4nccs4)cc3)cccc2C(=O)N([C@@H](C)CO)C[C@H]1C,-0.0005% (inactive)
3,CN(C)C(=O)c1ccc(-c2ccc(C3[C@@H]4CN(Cc5ccccc5Cl)C[C@H]3N4)cc2)cc1 (stereo partly specified),0.0085% (inactive)
4,COCCN(C[C@H]1N[C@H](CO)[C@@H]1c1ccccc1)C(=O)NC1CCCC1,0.002% (inactive)
5,CCS(=O)(=O)Nc1ccc2c(c1)C(=O)N(C)[C@H]1CC[C@H](CC(=O)NCCCN3CCOCC3)O[C@H]1CO2,0% (inactive)
6,C/C=C/c1ccc([C@@H]2[C@@H](CO)N3C(=O)CN(Cc4ccc(F)cc4)C[C@@H]23)cc1,0.0005% (inactive)
7,CN(C)C(=O)c1cccc(-c2ccc([C@@H]3[C@@H](CO)N4CCCCN(CC5CCOCC5)C[C@@H]34)cc2)c1,0.001% (inactive)
8,O=C(O)[C@H]1[C@H](CO)[C@H]2Cn3c(ccc(-c4cccc(F)c4)c3=O)[C@H]2N1C(=O)c1ccccn1,0.0005% (inactive)
9,C[C@H]1CN([C@@H](C)CO)C(=O)c2ccccc2-c2ccccc2CO[C@H]1CN(C)Cc1ccc2c(c1)OCCN2C,0.073% (inactive)
10,CCCNC(=O)N1[C@H](CO)[C@@H](c2ccccc2-c2cccc(C)c2)[C@@H]1C#N,0.0075% (inactive)
11,C[C@H](CO)N1C[C@H](C)[C@H](CN(C)Cc2ccc3c(c2)OCO3)Oc2ccc(NS(=O)(=O)c3cn(C)cn3)cc2CC1=O,0.004% (inactive)
12,COc1ccc2c3c([nH]c2c1)[C@H](CO)N(S(=O)(=O)c1cn(C)cn1)CC31CCN(CC2CCCCC2)CC1,0.0045% (inactive)
13,CN1C(=O)c2cc(NC(=O)c3cnccn3)ccc2OC[C@@H]2O[C@H](CC(=O)NCC3CCCCC3)CC[C@@H]21,0.05% (inactive)
14,COc1cccc(-c2cccc(-c3nc(C(=O)O)cc4c3[C@@H](CCO)N(S(=O)C(C)(C)C)C4)c2)c1 (stereo partly specified),0% (inactive)
15,COc1ccccc1-c1ccc(C2[C@@H]3CN(Cc4cccc(F)c4)C[C@H]2N3)cc1 (stereo partly specified),0.062% (inactive)
16,c1cc(-c2ccc(C3[C@@H]4CN(Cc5nccs5)C[C@H]3N4)cc2)ccn1 (stereo partly specified),0.0255% (inactive)

row,SMILES,activation
1,CN1CCN(C(=O)C[C@H]2C[C@H]3c4cc(NS(C)(=O)=O)ccc4O[C@H]3[C@H](CO)O2)CC1,0% (inactive)
2,N#Cc1cccc(-c2ccc(C3[C@@H]4CN(Cc5ccccc5)C[C@H]3N4)cc2)c1 (stereo partly specified),2.74% (inactive) and 0.113% (inactive)
3,COCCNC(=O)C[C@H]1C[C@@H]2c3cc(NC(=O)CN(C)C)ccc3O[C@@H]2[C@@H](CO)O1,0.003% (inactive)
4,CO[C@@H](CN(C)C(=O)c1ccc2c(c1)OCO2)[C@@H](C)CN([C@H](C)CO)S(=O)(=O)c1ccc(Cl)cc1,0.019% (inactive)
5,O=S(=O)(c1ccc(F)cc1)N1C[C@@H]2N[C@H](C1)C2c1ccc(/C=C/c2ccccc2)cc1 (stereo partly specified),8.33% (active) and 0.035% (inactive)
6,COCC(=O)N1[C@@H](C#N)[C@@H](c2ccccc2C2=CCCC2)[C@@H]1CO,0.01% (inactive)
7,N#C[C@@H]1[C@@H](c2ccccc2-c2cccc(F)c2)[C@H](CO)N1C(=O)C1CC1,0.0185% (inactive)
8,O=C(C[C@H]1C[C@@H]2c3cc(NC(=O)NC4CCCC4)ccc3O[C@@H]2[C@@H](CO)O1)NCc1ccccc1F,0.0035% (inactive)
9,C/C=C/c1ccc([C@H]2[C@@H](CO)N3C(=O)CN(Cc4ccc(F)cc4)C[C@@H]23)cc1,86.9% (active)
10,COc1cc(CN2C[C@@H]3N[C@H](C2)C3c2ccc(-c3ccc(C#N)cc3)cc2)cc(OC)c1 (stereo partly specified),3.96% (inactive) and 9.29% (active)
11,C/C=C/c1ccc(C2[C@H]3CNC[C@@H]2N3C(=O)Nc2ccc(C(F)(F)F)cc2)cc1 (stereo partly specified),0.016% (inactive) and 0.0105% (inactive)
12,C(=C\c1ccc(C2[C@@H]3CN(Cc4ccc5c(c4)OCO5)C[C@H]2N3)cc1)/c1ccccc1 (stereo partly specified),10.3% (active) and 0.0555% (inactive)
13,C[C@@H](NC(=O)C[C@H]1CC[C@@H]2[C@@H](COc3ccc(NC(=O)C4CCOCC4)cc3C(=O)N2C)O1)c1ccccc1,0.0015% (inactive)
14,CO[C@@H]1CC[C@@H]2CCOc3c(C#N)cccc3C(=O)N(C)CCCC(=O)N(C)C[C@H]1O2,0% (inactive)
15,Fc1ccc(-c2ccc(C3[C@@H]4CN(Cc5ccccc5)C[C@H]3N4)cc2)cc1 (stereo partly specified),1.66% (inactive) and 0.0585% (inactive)

# Source: PubChem BioAssay AID1053180 (Broad Institute, 2014)
